# PubChem BioAssay (EPA / NIEHS)
# Active and inactive are the calls of the source. How the source made its calls: active means hit-call score of the fitted dose curve at least 0.9, where 1 is the maximum; inactive means score below 0.9.
# Experiment: CEETOX_H295R_11DCORT: CeeTox H295R High-throughput Steroidogenesis Assay for 11-Deoxycortisol (11DCORT) (AID 2283432);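 on AC50: 11-deoxycortisol secreted into the medium measured by LC-MS/MS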
# Conditions: actives raise or lower the signal
# Method: CEETOX_H295R is a cell-based, multiplexed-readout assay that uses H295R, a human adrenal gland cell line, with measurements taken at 48 hours after chemical dosing in a 96-well plate.CEETOX_H295R_11DCORT is one of 23 assay component(s) measured or calculated from the CEETOX_H295R assay. It is designed to make measurements of hormone induction, a form of inducible reporter, as detected with absorbance signals by HPLC-MS-MS technology.Data from the assay component CEETOX_H295R_11DCORT was analyzed into 1 assay endpoint. This assay endpoint, CEETOX_H295R_11DCORT, was analyzed with bidirectional fitting relative to DMSO as the negative control and baseline of activity. Using a type of inducible reporter, gain or loss-of-signal activity using HPLC-MS-MS was used to understand synthesis of 11-Deoxycortisol in H295R cell line at 48hr of chemical exposure. To generalize the intended target to other relatable targets, this assay endpoint is annotated to the steroid hormone intended target family, where the subfamily is glucocorticoids.
# Cell culture and media preparation procedures were conducted in accordance with OECD Test No. 456 guidelines, with minor modifications. H295R cells (ATCC CRL-2128) were expanded for 5 passages and frozen in batches in liquid nitrogen. Prior to the steroidogenesis assay, H295R cells were thawed and passed at least 4 times. The maximum passage was 10. Cells were maintained in a 1:1 mixture of DMEM/F12 supplemented with 5ml/L ITS+ Premix (BD Bioscience) and 12.5 ml/L Nu-Serum (BD Bioscience). After seeding cells into 96-well plates at 50-60% confluency, cells were allowed to adhere overnight. Prior to chemical testing, culture medium was replaced with 175 uL medium containing 10 uM forskolin to stimulate steroidogenesis for 48 hours. Following prestimulation, forskolin medium was replaced with medium containing test chemical solubilized in DMSO (ensuring a final concentration of 0.1% DMSO). Test chemicals were incubated for 48 hours, then the medium was removed and split into 2 vials containing approximately 75uL each, and stored at -80 C prior to hormone analysis. For steroid quantification, media samples were shipped to OpAns, LLC (Durham, NC) on dry ice, and samples were thawed to room temperature prior to liquid-liquid extraction. Steroid hormones were extracted from media samples using methyl tertbutyl ether (MTBE). An extra derivatization with dansyl chloride was included for estrogen (estrone and estradiol) detection only. Steroid hormones were separated by HPLC, eluted using a reverse phase C18 gradient with electrospray positive ionization, followed by quantification by tandem mass spectrometry (MS/MS). Data were acquired on a MassHunter Workstation Acquisition version B03.01 (Agilent Technologies, Inc.) and processed using MassHunter Quantitative Analysis for QQQ. Accuracy was determined for each hormone analyte from 3 standards to determine upper and lower limits of quantification (ULOQ and LLOQ, respectively) using a 7-point standard curve. Precision and accuracy of the extraction and quantification methods were calculated as the percent relative standard deviation (%RSD) of the spiked standards and percent spiked standard recovered, respectively. The goal was to achieve 100% accuracy (i.e., recover all spiked-in standard at quantification with minimal loss during run time) and good precision (i.e., have %RSD <15% to ensure reproducibility). Test medium was removed following chemical exposure, and cell viability was evaluated in the same wells by MTT. MTT procedures were as follows: after removal of test medium, 500 uL of 0.5 mg/ml of 3-[4,5-dimethylthiazol-2-y]2,5-diphenyltetrazoliumbromide solution was added to the cells. Following a 4-hour incubation at 37 C and 5% CO2 to allow formazan-crystal formation, the MTT solution was removed and blue formazan salt crystals were solubilized using 500uL anhydrous isopropanol with shaking for 20 minutes. […]
Compound,outcome,AC50
COc1ccc(C(=O)Nc2nc3ccccc3c(NCc3ccccc3)c2C#N)cc1,inactive,
Oc1ccc(O)cc1,inactive,
CC(=O)[C@@]1(O)CC[C@H]2[C@@H]3CCC4=CC(=O)CC[C@]4(C)[C@H]3CC[C@@]21C,,8.94 µM (active)
Oc1ccccc1O,inactive,
CC(C)(O)c1ccc(CNC(=O)c2cccnc2Oc2ccc(F)cc2)cc1,inactive,
O=C1NC(=O)C(c2ccccc2)(c2ccccc2)N1,inactive,
CCN(CC)CCOc1ccc(C(=C(Cl)c2ccccc2)c2ccccc2)cc1,,0.104 µM (active)
O=C1c2c(O)cccc2Cc2cccc(O)c21,,50 µM (active)
O=C(O)CN(CC(=O)O)CC(=O)O,inactive,
CN(C)C(=O)NC1(c2ccccc2)CCN(CCC[C@]2(c3ccc(Cl)c(Cl)c3)CCCN(C(=O)c3ccccc3)C2)CC1,inactive,
Cc1cc(Cc2ccc(N)c(C)c2)ccc1N,,34.9 µM (active)
CC1=C(C)S(=O)(=O)CCS1(=O)=O,inactive,
CCCCCCCCCC[N+](C)(C)[O-],,28.5 µM (active)
O=C(Oc1ccccc1)c1cccc(C(=O)Oc2ccccc2)c1,,36.4 µM (active)
Nc1nc(Cl)nc2c1ncn2[C@H]1C[C@H](O)[C@@H](CO)O1,inactive,
CCCCc1nc2cccnc2n1Cc1ccc(-c2ccccc2-c2nnn[nH]2)cc1,inactive,
S=c1[nH]c2ccccc2s1,inactive,
